# A number with no mark means an inactive call. Results filed as inconclusive are left out. Where a call stands in place of a potency, no number is given. Active and inactive are the calls of the source. Unless noted, calls come from the whole dose curve.
# Assays:
# [1] = Nuclear factor erythroid 2-related factor 2/antioxidant responsive element (Nrf2/ARE) small molecule agonists: qHTS cell viability counter screen in human keratinocytes (AID 1919968; active = well fitted curve in the direction sought with a large enough effect in the repeat runs; an effect the other way counts as inactive or inconclusive; note: nearly all actives have a fitted effect of over 55% in size; note: potency is the fitted concentration of half-maximal effect)
# Outline: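 Stably transfected HaCaT (KeratinoSens), 1,500/well. Test agents in DMSO were applied for 23 h, 37 C/5% CO2. CellTiter-Fluor was incubated 1 h before the fluorescence read.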
# [2] = Nuclear factor erythroid 2-related factor 2/antioxidant responsive element (Nrf2/ARE) small molecule agonists: luciferase reporter gene qHTS assay in human keratinocytes (AID 1919969); note: nearly all actives have a fitted effect of over 35% in size; note: potency is the fitted concentration of half-maximal effect
# [3] = target: Gonadotropin-releasing hormone receptor (Homo sapiens) (UniProt P30968); experiment: Human gonadotropin-releasing hormone receptor (GnRHR) small molecule agonists, calcium flux assay in GnRHR-HEK293 cells (AID 1920063); note: nearly all actives have a fitted effect of over 35% in size
# Outline: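 Stable human GnRHR HEK293 line. 18 h plating, then calcium dye for 1 h at 37 C. Agonist-mode compound addition from DMSO stocks; fluorescence monitored 3 min.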
# [4] = target: KiSS-1 receptor (Homo sapiens) (UniProt Q969F8); experiment: Human kisspeptin (KISS1R) small molecule agonists, calcium flux assay in KISS1R-HEK293 cells (AID 1920064; active = well fitted curve in the direction sought with a large enough effect in the repeat runs; an effect the other way counts as inactive or inconclusive)
# Outline: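 After overnight (18 h) culture at 37 C/5% CO2, human KISS1R-HEK293 cells received calcium dye for 1 h, then test compound; emission at 540 nm (excitation 480 nm) was tracked for 3 min.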
# [5] = G protein-coupled receptor (GPCR) small molecule agonists, calcium flux assay: HEK293 wild type cell line counter screen (AID 1920065)
# Outline: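 Following 18 h incubation at 37 C/5% CO2, plates got calcium dye for 1 h; compounds, ATP or DMSO were then pinned in and fluorescence followed kinetically (480/540 nm).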
# [6] = p53 small molecule agonists, cell-based qHTS assay with human liver microsomes (AID 1963577);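 note: p53 response element beta-lactamase reporter cells with liver microsomes plus NADPH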
# Outline: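 HLM-supplemented p53RE-bla reporter assay: 16 h compound exposure at 37 C, microsomes and NADPH each 0.5 mg/mL final, read by fluorescence intensity.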
# [7] = p53 small molecule agonists, cell-based qHTS assay with rat liver microsomes (AID 1963578)
# Outline: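 Quantitative HTS of the Tox21 10K library: p53RE-bla cells, rat liver microsomes plus NADPH at 0.5 mg/mL final each, 16 h at 37 C, beta-lactamase fluorescence detection.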
# [8] = p53 small molecule agonists, cell-based qHTS assay with human liver microsomes: qHTS cell viability counter screen (AID 1963579); note: nearly all actives have a fitted effect of over 45% in size
# Outline: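 Viability of p53RE-bla cells is measured as CellTiter-Glo luminescence following a 16 h, 37 C incubation with compound, liver microsomes from human donors and NADPH.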
# [9] = p53 small molecule agonists, cell-based qHTS assay with rat liver microsomes: qHTS cell viability counter screen (AID 1963580); note: nearly all actives have a fitted effect of over 45% in size
# Outline: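 Rat liver microsome (0.5 mg/mL final) and NADPH (0.5 mg/mL final) co-incubation with compounds for 16 h at 37 C on HCT-116 p53RE-bla cells; cytotoxicity taken from intracellular ATP luminescence.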
# [10] = p53 small molecule agonists, cell-based qHTS assay: qHTS cell viability counter screen (AID 1963581); note: nearly all actives have a fitted effect of over 45% in size
# Outline: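 qHTS counter screen: 16 h compound exposure at 37 C of p53RE-bla HCT-116 cells (4,000 per well, seeded 5 h prior), cell viability by ATP luminescence.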
# [11] = p53 small molecule agonists, cell-based qHTS assay (AID 1963582; active = well fitted activation curve with a large enough effect in the signal ratio in the repeat runs, not every such curve was filed as active; the % refers to the signal ratio)
# Outline: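 Measured: fluorescence from cleaved LiveBLAzer substrate. System: p53RE-bla cells, 16 h compound treatment at 37 C, 2 h substrate step at room temperature.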
# [12] = target: 5-hydroxytryptamine receptor 2A (Homo sapiens) (UniProt P28223); experiment: 5-hydroxytryptamine receptor 2A (HTR2A) small molecule agonists, cell-based qHTS assay (AID 1963587); note: nearly all actives have a fitted effect of over 30% in size
# Outline: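 Kinetic calcium-flux fluorescence (2 min, 1 sec intervals) after compound addition in agonist mode. HTR2A-CHO cells were cultured 18 h, then dye-loaded 1 h at 37 C.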
# [13] = target: Muscarinic acetylcholine receptor M1 (Homo sapiens) (UniProt P11229); experiment: Cholinergic receptor muscarinic 1 (CHRM1) small molecule antagonists, cell-based qHTS assay (AID 1963588); note: nearly all actives have a fitted effect of over 40% in size
# Outline: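 Compounds were tested at 15 concentrations in three independent runs. Dye-loaded CHRM1-CHO cells were exposed 5 min at room temperature before stimulation by acetylcholine added at 50nM. Intracellular calcium was read kinetically on FDSS for 3 min.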
# [14] = target: Muscarinic acetylcholine receptor M1 (Homo sapiens) (UniProt P11229); experiment: Cholinergic receptor muscarinic 1 (CHRM1) small molecule agonists, cell-based qHTS assay (AID 1963589); note: nearly all actives have a fitted effect of over 35% in size
# Outline: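 Kinetic fluorescence (1 s intervals) of calcium-sensitive dye in human M1 CHO cells after compound addition; cells pre-incubated 18 h at 37 C/5% CO2 and dye-loaded 1 h.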
# [15] = cAMP Responsive Elements (CRE) small molecule agonists, cell-based qHTS assay (AID 1963590)
# Outline: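 Test agents in DMSO were incubated 3 h at 37 C/5% CO2 with CRE-bla HEK 293T cells seeded 18 h earlier; LiveBLAzer B/G FRET substrate was added and read after 2 h at room temperature.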
# [16] = cAMP Responsive Elements (CRE) small molecule antagonists, cell-based qHTS assay (AID 1963591; active = well fitted inhibition curve with a large enough effect in the signal ratio in the repeat runs, not every such curve was filed as active; the % refers to the signal ratio)
# Outline: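 Reporter line CRE-bla HEK 293T in dialyzed-FBS DMEM; cells preincubated 18 h, treated 3 h with compound plus NKH477 (0.25 uM final); LiveBLAzer FRET, 2 h RT.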
# [17] = target: Beta-2 adrenergic receptor (Homo sapiens) (UniProt P07550); experiment: Adrenergic beta2 receptor (ADRB2) small molecule antagonists, cell-based qHTS assay (AID 1963592); note: series mostly up to about 92 µM; nearly all actives have a fitted effect of over 50% in size
# Outline: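 Assay format: CHO-ADRB2 cells, 18-20hr seeding at 37C/5% CO2, then compound plus 1nM isoproterenol agonist mix for 0.5hr RT. Homogeneous time-resolved fluorescence cAMP detection after 1hr, expressed as 665/615 nm ratio.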
# [18] = target: Beta-2 adrenergic receptor (Homo sapiens) (UniProt P07550); experiment: Adrenergic beta2 receptor (ADRB2) small molecule agonists, cell-based qHTS assay (AID 1963593);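 note: CHO cells stably overexpressing human ADRB2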
# Outline: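 CHO cells stably over-expressing ADRB2 were plated overnight at 37C, then dosed with compounds plus a stimulation mix containing 100uM IBMX and 25uM Ro-20-1724 for 0.5hr at room temperature. cAMP was measured by HTRF competition, 1hr.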
# [19] = target: D(2) dopamine receptor (Homo sapiens) (UniProt P14416); experiment: Dopamine D2 receptor (DRD2) small molecule agonists, cell-based qHTS assay (AID 1963594); note: nearly all actives have a fitted effect of over 35% in size
# Outline: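 cAMP accumulation in DRD2-HEK293 cells measured by HTRF after 1 h detection; compounds added 10 min before NKH477 (200nM […]) forskolin-analogue stimulation, 30 min at room temperature, with Ro20-1724 present at 0.1 mM final.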
# [20] = target: D(2) dopamine receptor (Homo sapiens) (UniProt P14416); experiment: Dopamine D2 receptor (DRD2) small molecule antagonists, cell-based qHTS assay (AID 1963595; active = well fitted inhibition curve with a large enough effect in the signal ratio in the repeat runs, with a control signal flat; the % refers to the signal ratio)
# Outline: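 Antagonism was scored as restored cAMP in HEK293-DRD2 cells. These cells were stimulated with 200 nM NKH477 and 12 nM quinpirole for 30 min at room temperature, in the presence of 0.1 mM Ro20-1724.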
# Sequence of Beta-2 adrenergic receptor (Homo sapiens) (P07550 whole entry, looked up): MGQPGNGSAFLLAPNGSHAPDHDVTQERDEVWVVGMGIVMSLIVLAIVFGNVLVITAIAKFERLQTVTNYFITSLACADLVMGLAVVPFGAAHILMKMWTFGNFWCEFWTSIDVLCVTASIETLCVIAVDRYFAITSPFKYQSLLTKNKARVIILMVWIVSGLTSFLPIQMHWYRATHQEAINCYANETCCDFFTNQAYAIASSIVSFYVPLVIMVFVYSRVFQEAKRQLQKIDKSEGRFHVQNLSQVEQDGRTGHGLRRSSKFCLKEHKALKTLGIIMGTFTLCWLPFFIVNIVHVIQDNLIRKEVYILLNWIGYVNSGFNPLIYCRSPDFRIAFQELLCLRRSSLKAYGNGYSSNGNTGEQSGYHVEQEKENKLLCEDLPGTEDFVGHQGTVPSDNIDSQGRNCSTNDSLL
# Sequence of Gonadotropin-releasing hormone receptor (Homo sapiens) (P30968 whole entry, looked up): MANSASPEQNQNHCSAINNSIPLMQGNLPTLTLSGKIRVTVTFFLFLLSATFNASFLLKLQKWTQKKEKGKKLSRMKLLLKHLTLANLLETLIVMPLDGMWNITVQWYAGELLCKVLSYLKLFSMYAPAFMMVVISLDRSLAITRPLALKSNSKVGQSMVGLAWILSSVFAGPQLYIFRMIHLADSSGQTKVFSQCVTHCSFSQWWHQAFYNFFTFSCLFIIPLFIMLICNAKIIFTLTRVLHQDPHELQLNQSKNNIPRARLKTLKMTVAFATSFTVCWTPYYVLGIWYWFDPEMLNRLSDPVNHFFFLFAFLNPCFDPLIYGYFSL
# Sequence of KiSS-1 receptor (Homo sapiens) (Q969F8 whole entry, looked up): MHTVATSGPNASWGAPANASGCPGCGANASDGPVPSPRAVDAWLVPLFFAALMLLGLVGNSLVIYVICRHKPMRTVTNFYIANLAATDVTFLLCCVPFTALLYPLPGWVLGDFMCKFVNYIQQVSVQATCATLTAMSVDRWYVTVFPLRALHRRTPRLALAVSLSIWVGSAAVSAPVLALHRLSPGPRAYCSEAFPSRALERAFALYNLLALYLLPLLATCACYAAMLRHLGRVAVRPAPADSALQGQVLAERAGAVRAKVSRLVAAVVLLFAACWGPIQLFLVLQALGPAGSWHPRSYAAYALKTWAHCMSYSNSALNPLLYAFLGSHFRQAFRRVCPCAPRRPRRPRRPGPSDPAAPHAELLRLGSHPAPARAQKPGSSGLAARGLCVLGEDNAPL
# Sequence of Muscarinic acetylcholine receptor M1 (Homo sapiens) (P11229 whole entry, looked up): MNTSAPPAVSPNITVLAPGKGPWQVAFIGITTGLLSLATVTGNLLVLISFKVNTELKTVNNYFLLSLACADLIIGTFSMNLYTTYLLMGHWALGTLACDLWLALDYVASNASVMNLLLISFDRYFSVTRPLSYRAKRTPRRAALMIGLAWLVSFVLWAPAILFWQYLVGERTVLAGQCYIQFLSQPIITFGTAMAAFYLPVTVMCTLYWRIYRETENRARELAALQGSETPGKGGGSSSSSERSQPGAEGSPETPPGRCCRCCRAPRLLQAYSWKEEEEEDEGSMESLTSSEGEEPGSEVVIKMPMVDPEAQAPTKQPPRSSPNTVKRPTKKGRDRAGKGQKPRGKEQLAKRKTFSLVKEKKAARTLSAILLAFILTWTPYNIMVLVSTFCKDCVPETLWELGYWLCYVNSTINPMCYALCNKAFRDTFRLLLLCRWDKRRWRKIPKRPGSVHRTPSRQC
# Sequence of D(2) dopamine receptor (Homo sapiens) (P14416 whole entry, looked up): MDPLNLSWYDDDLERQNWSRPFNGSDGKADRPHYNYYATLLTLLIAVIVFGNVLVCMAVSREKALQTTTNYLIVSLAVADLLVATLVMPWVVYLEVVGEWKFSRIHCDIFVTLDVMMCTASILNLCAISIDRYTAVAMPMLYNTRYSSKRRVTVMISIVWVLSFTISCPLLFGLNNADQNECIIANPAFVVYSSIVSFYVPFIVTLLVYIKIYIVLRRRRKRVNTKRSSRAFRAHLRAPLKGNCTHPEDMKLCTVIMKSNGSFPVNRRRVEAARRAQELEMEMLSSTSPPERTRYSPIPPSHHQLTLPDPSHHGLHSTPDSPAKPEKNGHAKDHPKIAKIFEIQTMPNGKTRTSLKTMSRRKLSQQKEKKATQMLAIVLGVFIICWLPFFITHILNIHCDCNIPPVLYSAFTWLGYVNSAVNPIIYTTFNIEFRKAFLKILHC
# Sequence of 5-hydroxytryptamine receptor 2A (Homo sapiens) (P28223 whole entry, looked up): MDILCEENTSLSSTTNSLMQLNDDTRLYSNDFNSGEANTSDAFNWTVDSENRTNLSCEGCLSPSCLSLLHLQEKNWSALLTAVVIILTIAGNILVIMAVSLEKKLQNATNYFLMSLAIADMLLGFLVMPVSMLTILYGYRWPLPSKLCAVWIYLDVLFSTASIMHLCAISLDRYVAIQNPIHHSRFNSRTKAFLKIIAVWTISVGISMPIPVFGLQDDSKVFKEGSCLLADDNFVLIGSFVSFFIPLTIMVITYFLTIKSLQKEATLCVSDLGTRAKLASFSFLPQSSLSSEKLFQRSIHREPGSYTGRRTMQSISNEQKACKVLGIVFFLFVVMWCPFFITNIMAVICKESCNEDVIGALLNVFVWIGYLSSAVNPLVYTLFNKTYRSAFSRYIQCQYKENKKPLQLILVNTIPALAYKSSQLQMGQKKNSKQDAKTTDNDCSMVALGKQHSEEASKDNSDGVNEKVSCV
SMILES,Potency [1],Potency [2],Potency [3],outcome [4],outcome [5],Potency [6],Potency [7],Potency [8],Potency [9],Potency [10],Potency [11],Potency [12],Potency [13],Potency [14],Potency [15],Potency [16],Potency [17],Potency [18],Potency [19],Potency [20]
N#Cc1c(F)cccc1F,inactive,inactive,inactive,inactive,inactive,inactive,inactive,inactive,inactive,inactive,inactive,inactive,inactive,inactive,inactive,inactive,inactive,inactive,inactive,–
CC(C)(C)NCCNC(C)(C)C,inactive,inactive,inactive,inactive,inactive,inactive,inactive,inactive,inactive,inactive,inactive,–,inactive,inactive,inactive,inactive,inactive,–,inactive,inactive
ONc1ccccc1,inactive,60.5 µM (active),inactive,inactive,inactive,inactive,inactive,inactive,inactive,inactive,inactive,–,inactive,–,inactive,inactive,inactive,–,inactive,inactive
CC(C)c1ccc(C#N)cc1,inactive,inactive,inactive,inactive,inactive,inactive,inactive,inactive,inactive,inactive,inactive,–,–,inactive,inactive,inactive,inactive,inactive,inactive,inactive
CCCCCc1ccc(N)cc1,inactive,inactive,inactive,inactive,inactive,inactive,inactive,inactive,inactive,inactive,inactive,–,inactive,inactive,–,inactive,inactive,inactive,inactive,inactive
C[C@@H]1CN(CCCn2c3ccccc3c3ccccc32)C[C@H](C)N1,26.6 µM (active),inactive,inactive,inactive,inactive,inactive,inactive,inactive,inactive,inactive,inactive,–,inactive,inactive,–,–,–,inactive,–,inactive
c1ccc(CC2=NCCN2)cc1,inactive,inactive,inactive,inactive,inactive,inactive,inactive,inactive,inactive,inactive,inactive,–,–,inactive,inactive,inactive,inactive,inactive,inactive,inactive
COc1cc(S(=O)(=O)O)c(C)cc1N=Nc1c(O)ccc2cc(S(=O)(=O)O)ccc12,24.3 µM (active),inactive,inactive,inactive,inactive,inactive,inactive,inactive,inactive,inactive,inactive,–,inactive,inactive,inactive,inactive,–,–,–,–

# From PubChem BioAssay (Tox21)
